This is a sample that favours compounds with a hit; in the whole collection about 7.2% have one here.
LASV entry inh = blocks Lassa virus binding to or entry into cells | Potency, µM (highest dose often 37.9 µM), for the others: at the highest dose activity change, negative = inhibition, hits mostly inhibitors | 1.2% of 300,000 active | Lassa virus pseudotype entry inhibition, cell reporter; calls by dose curve; tested in HEK293 cells; note: nearly all actives have a fitted effect of over 50% in size
HCV inh = inhibitors of hepatitis C virus infection; 3.4% of 340,000 active; Potency, µM (series often up to 41.8 µM), for inactives: at the highest dose activity change, negative = inhibition, actives largely listed as inhibitors; AID 651820; Huh7.5.1 HCVcc-Cre infection, luciferase reporter, 44 h
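Infectious HCV cell culture screen: compound-treated cells (1,000/well, pre-plated 4 h) are infected with HCVcc-Cre at roughly 0.5 moi and grown 44 h. Infection is quantified by luciferase signal after 15 min substrate incubation at room temperature.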
RE007 growth inh = less growth of the S. pombe RE007 Vpr strain | S. pombe RE007 Vpr strain, BacTiter-Glo ATP luminescence, 24 h | Potency, µM (series often up to 92.2 µM), inactives show at the top dose activity change, negative = less growth, actives largely listed as inhibitors | 0.21% of 360,000 active; active = well fitted falling curve with a large enough effect; inconclusive = small, poorly fitted or top-dose-only effect; inactive = no such curve, though single readings can be large or run the other way; note: nearly all actives have a fitted effect of over 50% in size
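Fission yeast strain RE007, carrying one chromosomally integrated HIV-1 vpr copy, was seeded at OD 0.01 in PMG+AL medium with 23 nL pinned compound. After 24 h at 30 °C and 99% humidity, viability was read by BacTiter-Glo luminescence.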
FMDV antiviral = antivirals against foot and mouth disease virus | FMDV antiviral cell-based qHTS | Potency, µM (series often up to 57.9 µM), inactives show at the top dose activity change, negative = inhibition, actives largely listed as inhibitors | 1.2% of 410,000 active; calls by dose curve; tested in HEK293T cells; note: read-out not given here; nearly all actives have a fitted effect of over 45% in size
Sm TGR block = inhibitors of Schistosoma mansoni thioredoxin glutathione reductase; Q962Y6; purified TGR, DTNB reduction, TNB absorbance 405 nm; Potency, µM (doses to about 114 µM), for inactives: at the highest dose activity change, negative = inhibition, usual class: inhibitors; AID 485364; 3% of 360,000 active; note: nearly all actives have a fitted effect of over 60% in size
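First, TGR (20 nM dispensed) and NADPH were mixed with compound. Second, a 15 min room-temperature incubation followed. Third, further NADPH and then DTNB were added to start the reaction. Finally, TNB absorbance was monitored kinetically.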
Marburg entry inh = Marburg virus entry inhibition. Marburg virus pseudotyped entry inhibition, cell reporter. Potency, µM (doses to about 37.8 µM), for the others: at the top dose activity change, negative = inhibition, most hits filed as inhibitors. 1.8% of 300,000 active; calls by dose curve; tested in HEK293 cells
* hit, by the source's call; ? = inconclusive; . = no result given; [ ] = dose if it differs, or a comment. Unless noted, calls come from the whole dose curve; as a rule, active = well fitted curve in the direction sought with a large enough effect; inconclusive = small, poorly fitted or top-dose-only effect, or another doubt; inactive = no such curve, though single readings can be large; an effect the other way counts as inactive or inconclusive. % is set by controls: 0 for no effect and ±100 for the full control effect; potency is the fitted concentration of half-maximal effect.

SMILES	LASV entry inh	HCV inh	RE007 growth inh	FMDV antiviral	Sm TGR block	Marburg entry inh
Cc1ccccc1NC(=O)c1c(C)[nH]c(=S)c(C#N)c1-c1ccco1	0%	19%	21%	0%	-15%	?
Oc1ccc(Cl)cc1C=Nc1ccc(Br)cc1	-16%[46.1 µM]	-9%	-9%	-9%	-22%	-16%[46.1 µM]
CCOC(=O)C(O)C1CCc2c([nH]c3ccc(C)cc23)C1=O (stereo unspecified)	11µM*	?	3%	25%	-12%	?
COc1ccc(Sc2ccc(NC(=O)c3ccccc3Cl)cc2C#N)cc1	?	11µM*	0%	-18%	2%	?
CCOC(=O)c1ccc(NC(=O)CSc2nc(-c3ccc(OC)cc3)cc(C(F)(F)F)c2C#N)cc1	8%[46.1 µM]	.	.	-11%	2%	18%[46.1 µM]
COc1ccc(CNc2ncnc3c2[nH]c2ccccc23)cc1	?	5µM*	0%	?	2%	?
O=C1CC(N2CCN(c3ccc(Cl)cc3)CC2)C(=O)N1c1ccccc1 (stereo unspecified)	6%[46.1 µM]	3%	?	18%	?	8%[46.1 µM]
CN(C1CCCCC1)S(=O)(=O)c1ccc(NC(=S)NC(=O)c2cccs2)cc1	-12%	?	14%	?	?	18µM*
Cc1cc(-c2nn(-c3ccccc3F)cc2CN2CCN(c3ccncc3)CC2)c(C)s1	?	?	-20%	-15%	-1%	6.3µM*
CCCN(C(=O)Cn1ncc2c(=O)oc3ccccc3c21)c1cccc(C)c1	?	-12%	8%	-20%	-2%	?
Oc1cccc(C=NCc2ccccc2)c1O	4%	1%	-14%	-16%	50µM*	-10%
Nc1cc(Cl)ccc1N1CCCCCC1	17%	11%	-7%	10%	6.3µM*	29%[46.1 µM]
CCS(=O)(=O)c1ncc(N(Cc2ccco2)Cc2ccccc2F)c(C(=O)Nc2cccc(Cl)c2)n1	?	.	.	-10%	4%	-11%[46.1 µM]
Cc1nn(C(C)C(=O)NC2CCC(C)CC2)c(=O)c2c1sc1ccccc12 (stereo unspecified)	-27%[46.1 µM]	.	.	15%	0%	?
CCC1CCCCN1CCCNC(=O)CSc1nc2nc(C)c(Cc3ccc(C)cc3)c(C)n2n1 (stereo unspecified)	?	?	0%	-9%	8%	11µM*
O=C1NC(=O)/C(=C/c2ccc(N3CCOCC3)o2)N1	-9%	10%	0%	-25%	11µM*	-6%
CCCN(CCC)C(=O)c1cc([N+](=O)[O-])cc2c1-c1ccc([N+](=O)[O-])cc1C2=C(C#N)C#N	.	?	1%	?	5µM*	.
COCC(=O)N1CCC2(CC1)CN(c1cccc(-c3ccccc3)c1)C2	.	.	.	-15%	.	.
Cc1ccc(C)c(S(=O)(=O)NCCc2csc(-c3ccc(Cl)cc3)n2)c1	-12%[46.1 µM]	.	.	25%	1%	.
CCOC(=O)NCc1ccccc1	.	2.8µM*	5%	-13%	-18%	.
COc1ccc(-n2nnnc2SCC(=O)NCc2ccco2)cc1OC	10%	7%	-8%	.	-9%	-2%
Cc1ccc(N(CC(=O)NCCSCc2ccco2)S(C)(=O)=O)cc1	0%	18%	-3%	.	45µM*	17%
O=C(Nc1ccc2c(c1)nc1n2CCN(Cc2ccccc2)C1)NC1CCCCC1	3%	-17%	-13%	23%	?	5%
Cc1ccc(CNc2nc3ccccc3s2)s1	6.3µM*	-17%	-10%	-30%	5%	?
CC(C)NC(=S)N1CCN(C/C=C/c2ccccc2)CC1	-4%	-10%	-16%	-14%	.	0%[46.1 µM]
NC(=O)C1CCN(C2CC(=O)N(Cc3cccs3)C2=O)CC1 (stereo unspecified)	-1%	6%	?	-18%	35µM*	11%
N#Cc1c(N2CCOCC2)nc(-c2ccco2)c2c1CCCC2	9%	?	-12%	0%	2.8µM*	?
